Measles CPE – protection of cells from measles virus. protection (pct of control), % at 4 µM. actives 1.5% (n = 140,000). Measles virus-infected cells, CPE protection, absorbance; in the data active = protection mostly above about 24%, no sharp cut-off; inactive = mostly below about 26%
CYP2C9 activ – increases human cytochrome P450 2C9 activity | recombinant CYP2C9, luciferin-H conversion, luminescence; hits give high values; factor 1 = untreated enzyme, 0 = blocked | activation factor at 5 µM | actives 1.4% (n = 96,000) | AID 1024;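 active = activation factor of 2 or more for CYP2C9 at a 5 µM dose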;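 note: 0 = sulfaphenazole-blocked wells and 1 = vehicle-only wells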
Target sequence (P11712 whole entry, looked up): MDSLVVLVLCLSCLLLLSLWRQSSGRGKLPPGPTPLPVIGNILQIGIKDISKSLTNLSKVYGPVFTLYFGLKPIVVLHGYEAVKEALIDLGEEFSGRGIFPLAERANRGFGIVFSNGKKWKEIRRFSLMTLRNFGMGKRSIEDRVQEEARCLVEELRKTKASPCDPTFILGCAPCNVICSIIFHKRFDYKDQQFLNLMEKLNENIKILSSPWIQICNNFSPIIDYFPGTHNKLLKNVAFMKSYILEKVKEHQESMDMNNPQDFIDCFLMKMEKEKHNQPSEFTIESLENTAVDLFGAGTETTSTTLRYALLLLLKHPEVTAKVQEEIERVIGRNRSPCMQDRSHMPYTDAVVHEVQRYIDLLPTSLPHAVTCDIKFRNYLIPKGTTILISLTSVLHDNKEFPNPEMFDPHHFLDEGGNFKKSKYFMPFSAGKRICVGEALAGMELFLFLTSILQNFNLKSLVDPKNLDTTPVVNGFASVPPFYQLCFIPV
CYP2C19 inhib – human CYP2C19 inhibition; CYP2C19 Supersomes, luciferin-H EGE luminescence, 30 min; inhibition, % at 5 µM; actives 21% (n = 96,000);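 active = CYP2C19 inhibition above a set limit at 5 µM in the primary screen, cut at about 50% in these data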;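 note: plate controls were negative control wells for no effect and 2.5 mM tranylcypromine positive control for full effect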
CYP2C19 activ – cytochrome P450 2C19 (human) activation | recombinant CYP2C19, luciferin-H EGE luminescence; hits give high values; 0 = fully inhibited enzyme, 1 = untreated enzyme | P33261 | 96,000 tested, under 10 active | activation factor at 5 µM;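 active = activation factor of at least 2 at 5 µM in the primary screen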;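 note: 0 = wells with 2.5 mM tranylcypromine and 1 = vehicle-only wells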
CYP2C9 inh – blocks human cytochrome P450 2C9; P11712; CYP2C9 Supersomes, luciferin-H conversion, luminescence; inhibition, % at 5 µM; actives 20% (n = 96,000); AID 777;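 active = blocking of liver enzyme CYP2C9 beyond about 50% at 5 µM, limit read from the data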
An asterisk follows results filed as active; . = no result given. Most compounds without a hit are left out; they make up all but 22% or so of the library.

SMILES | Measles CPE | CYP2C9 activ | CYP2C19 inhib | CYP2C19 activ | CYP2C9 inh
CCCCNC(=O)c1onc(CSc2cccc(Cl)c2)c1C(=O)O | 9.6 | 0.2 | 28.1 | 0.7 | 84.2*
CCCCNC(=O)c1onc(CSc2ccc(F)c(F)c2)c1C(=O)O | 6.1 | 0.3 | 1.0 | 1 | 72.9*
CCOC(=O)C1=C(C)NC2=C(C(=O)CCC2)C1c1cccnc1 (configuration not stated) | 44.3 | 0.7 | 34.6 | 0.7 | 32.4
CC(=O)Nc1ccc(Nc2cc(C)nc3c(-c4ccccc4)c(C)nn23)cc1 | 93.0* | . | . | . | .
CCOC(=O)c1c(CN2CCN(CCO)CC2)n(C)c2cc(Br)c(OC)cc12 | 9.0 | 0.2 | 8.8 | 0.9 | 79.1*
O=C(Cn1nnc(-c2ccccc2NC(=O)c2ccco2)n1)NC1CCCCC1 | 12.3 | 0.4 | 26.5 | 0.7 | 63.8*
COc1ccc(CCNC(=O)c2cc3c(=O)n4cccc(C)c4nc3n(Cc3ccncc3)c2=N)cc1 | . | 0.1 | 90.4* | 0.1 | 87.3*
COc1ccc(Nc2ccc(S(=O)(=O)N3CCCCC3)cc2[N+](=O)[O-])cc1OC | 11.2 | . | . | . | .
COCCNC(=O)c1onc(CSc2ccc(C(C)C)cc2)c1C(=O)O | 4.8 | 0.3 | 33.7 | 0.7 | 66.4*
CCOc1ccc(N2CSC3=C(C#N)C(c4ccco4)CC(=O)N3C2)cc1 (configuration not stated) | 11.6 | 0.7 | 6.7 | 0.9 | 32.6
Cc1ccc(-n2c(SCC(=O)NCc3cccs3)nnc2-c2ccoc2C)cc1 | 24.6 | 0.2 | 93.4* | 0.1 | 78.0*
CCN(CC)c1ccc(-n2c(C)c(C(C)=O)c(C(C)=O)c2C)cc1 | 5.5 | 0.2 | 67.2* | 0.3 | 79.7*
CN1/C(=C\C(=O)CN2C(=O)NC3(CCCCCC3)C2=O)C(C)(C)c2ccccc21 | 14.1 | 0.2 | 88.5* | 0.1 | 78.6*
COc1ccc(C(=O)N/N=C(\C)Cn2cnc([N+](=O)[O-])n2)cc1 | 11.4 | . | . | . | .
CNC(=O)c1ccccc1NC(=O)c1c(O)c2c([nH]c1=O)CCCC2 | 3.4 | 0.8 | 29.5 | 0.7 | 19.3
COc1ccc(N2C(=O)CCC2(C#N)c2ccc(Br)cc2)cc1 (configuration not stated) | 8.4 | 0.9 | 57.2* | 0.4 | 8.9
CCOC(=O)CS(=O)(=O)c1ccc2ccccc2c1 | 2.3 | 2.9* | 87.4* | 0.1 | -193.3
O=[N+]([O-])c1cc(C(F)(F)F)ccc1NCCc1c[nH]c2ccccc12 | 26.7 | . | . | . | .
O=C(Oc1c(Br)cc([N+](=O)[O-])cc1Br)c1cccnc1 | 6.4 | . | . | . | .
CS(=O)(=O)N1CCN(c2ccc(Cl)cc2[N+](=O)[O-])CC1 | 19.3 | . | . | . | .
CCCNC(=O)CN(c1ccccc1)S(=O)(=O)c1ccc(OC)c(OC)c1 | 13.3 | . | . | . | .
CC(=O)Nc1ccc(S(=O)(=O)N2CCN(c3ccccn3)CC2)cc1 | 2.8 | 0.5 | 16.9 | 0.8 | 48.7
CSc1nc(NC(C)C)nc(N2CCOCC2)n1 | 2.3 | 0.8 | 19.2 | 0.8 | 15.5
COc1ccc(C(=O)N2CCOCC2)cc1Br | 18.9 | 2.3* | 8.4 | 0.9 | -130.9
Cc1nn2c(CN(C(=O)COc3ccccc3)c3ccccc3)nnc2c2ccccc12 | 16.5 | . | . | . | .
SMILES | Measles CPE | CYP2C9 activ | CYP2C19 inhib | CYP2C19 activ | CYP2C9 inh
O=C(/C=C/N1CCOCC1)c1cc2ccccc2o1 | 11.0 | 0.2 | 9.0 | 0.9 | 76.8*
CCOC(=O)C(Cc1ccccc1)NC(=O)Cn1nnc(-c2ccccc2)n1 (configuration not stated) | 4.0 | 0.6 | 48.0 | 0.5 | 35.8
O=C1SC(c2ccccc2)=N/C1=C/c1ccco1 | 0.5 | 0.8 | 9.4 | 0.9 | 22.4
CCOC(=O)N1CCC(NC(=O)CCc2nc(-c3ccc(C)cc3)no2)CC1 | 5.7 | 0.3 | 40.7 | 0.6 | 72.9*
Cc1ccccc1NC(=S)N(Cc1cccnc1)Cc1ccco1 | 12.6 | . | . | . | .
CN(Cc1ccccc1)S(=O)(=O)c1ccc(Cl)nc1 | 4.0 | 0.8 | 70.2* | 0.3 | 16.9
CCNC(=O)n1nccc1C(C)Oc1ccccc1 (configuration not stated) | 2.0 | 0.5 | 54.9* | 0.5 | 45.8
CC1=C(C(=O)N2CCCCCC2)C2(CCC(C)CC2)OC1=O (configuration not stated) | 14.5 | 0.9 | 42.3 | 0.6 | 7.0
CC(=O)NCC(=O)N(C)C(C(=O)Nc1ccc(C(C)C)cc1)c1ccccc1 (configuration not stated) | 3.8 | 0.9 | -4.8 | 1 | 5.6
COc1ccc(CCC(=O)NCCCNC(=O)CCc2ccc(OC)cc2)cc1 | 5.8 | . | . | . | .

Screens (PubChem BioAssay)
